Test results taken from PubChem BioAssay (NCI).
This is part of a sample that, as a whole, favours compounds with a hit. Of some 83,000 tested, about 20% had one in any assay.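 Single-dose data. Exposure time 48 hours. Values below 10 considered active.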 The source made the active and inactive calls.

What follows are molecules tested on EKVX NSCLC (assay: NCI-60 one-dose screen, 48 h (100 = growth as untreated, 0 = no growth, -100 = all killed)). Conditions: 10 µM.

Compound | growth
COc1cccc(O)c1O | 99.6% (inactive)
CC(=O)/C(Cc1ccccc1)=N/O | 92.4% (inactive)
C=CCNC(=O)c1ccc(OC)cc1 | 109% (inactive)
C/C(=N/NC(N)=O)c1ccco1 | 100% (inactive)
COCCOC(=O)c1ccc(C(C)C)cc1 | 100% (inactive)
C[N+](C)=c1ccc2nc3c(cc(Nc4ccccc4)c4ccccc43)oc-2c1 | 90.2% (inactive)
Cc1cccc(CO)c1 | 113% (inactive)
Nc1nc(N)c(N=Nc2ccc(C(=O)O)cc2)c(N)n1 | 100% (inactive)
COCCOCCCl | 112% (inactive)
Nc1ncnc2[nH]ncc12 | 30.4% (inactive)
O=[N+]([O-])c1ccc(-c2ncc(-c3ccc(Br)cc3)o2)cc1 | 101% (inactive)
CCOC(=O)CSc1c([N+](=O)[O-])ncn1C | 95.6% (inactive)
CC(C)(O)C#CC#CC(C)(C)O | 99.5% (inactive)
COc1cc(C2NC(=O)C(C#N)=C(Nc3cccc(C)c3)S2)ccc1O (stereo not drawn) | 94.9% (inactive)
CCOC(=O)Nc1nn[nH]n1 | 112% (inactive)
O=C(NN=C1CCCCC1)C(=O)NN=C1CCCCC1 | 109% (inactive)
O=C(CCl)Nc1ccc2c(c1)C(=O)c1ccc(NC(=O)CCl)cc1C2=O | -15.2% (active)
CCCCOC(=O)c1ccc(C(C)C)cc1 | 91.7% (inactive)
O=C(NC1CCCCC1)OCc1c(COC(=O)NC2CCCCC2)c(-c2ccc(Cl)c(Cl)c2)n2c1CCC2 | 60.5% (inactive)

Compound | growth
N#CCCN(CCCN1CCOCC1)CN1C(=O)c2ccccc2C1=O | 107% (inactive)
Cc1ccccc1N=C(c1ccccc1)C1C(=O)c2ccccc2C1=O | 88.9% (inactive)
O=c1[nH]cc(Cl)cc1O | 82.2% (inactive)
CC(C)OC(C(=O)O)c1ccccc1 (stereo not drawn) | 108% (inactive)
CCCOC(=O)C(O)c1ccccc1 (stereo not drawn) | 50.6% (inactive)
COc1ccccc1NC(=O)c1cc2cc(Br)ccc2cc1O | 22.4% (inactive)
OCCN1CCOCC1 | 116% (inactive)
OCC1OC(OC2C(O)C(CO)OC2(CO)OC2OC(CO)C(O)C(O)C2O)C(O)C(O)C1O (stereo not drawn) | 103% (inactive)
Cc1ccc(Cl)cc1NC(=O)N(C)CCO | 116% (inactive)
CCOC(=O)C(O)C(O)C(=O)OCC (stereo not drawn) | 111% (inactive)
O=c1cc(-c2ccccc2)nc2cc(-c3ccco3)[nH]n12 | 89.7% (inactive)
S=c1[nH]ccn1-c1ccccc1Cl | 112% (inactive)
C[N+](C)(C)C(=O)c1ccccc1 | 108% (inactive)
CCc1ccc(/C(C#N)=C/C=C/c2ccccc2)cc1 | 52.3% (inactive)
O=C(O)c1ccnc(Br)c1 | 98.1% (inactive)
S=c1nn[nH]c2ccccc12 | 117% (inactive)
O=[N+]([O-])c1ccc(CO)cc1 | 101% (inactive)
O=C1C=C(O)C(=O)C=C1O | 102% (inactive)
C#Cc1cccc(NC(=O)c2ccc(Cl)cc2Cl)c1 | 91.3% (inactive)
